An excerpt weighted towards active compounds, which were near 1.3% of everything screened.
RPL19A-GFP yeast = yeast TOR pathway RPL19A-GFP modulation; S. cerevisiae RPL19A-GFP strain, flow cytometry, 3 h; hits give low values; percent response vs DMSO, % at 10 µM; 0.3% of 330,000 active; AID 2025;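 active means percent response vs DMSO below 50%; inconclusive means fewer than 70 events counted for the yeast strain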;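 further: median channel GFP fluorescence of the barcoded RPL19A-GFP strain; lower means less RPL19A-GFP as with rapamycin TOR inhibition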
Efflux pump inh = antifungal efflux pump inhibition, Nile Red retention; AID 485275; inhibition, % at 10 µM; 0.44% of 330,000 active; S. cerevisiae Candida pump triplex;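 active means plate passing quality check with inhibition over a set limit, or well fluorescence over plate mean plus 4 SD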;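 further: Nile Red retained in pooled yeast measured as flow cytometry median fluorescence; higher means more Nile Red kept so more efflux inhibition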
CIT2-GFP yeast = modulators of TOR pathway CIT2-GFP in S. cerevisiae; GFP response vs DMSO, % at 10 µM; 0.065% of 320,000 active; S. cerevisiae CIT2-GFP strain, flow cytometry, 3 h; 100 means same as DMSO wells; AID 2029;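 active means GFP response relative to DMSO above a set limit, near the screen mean plus 3 SD, cut at about 150% in these data; inconclusive means Fewer than 70 cells measured for a yeast strain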;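 further: ratio of well median GFP fluorescence to mean of DMSO wells on the plate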
AGP1 TOR yeast = modulators of TOR pathway AGP1-GFP in S. cerevisiae; S. cerevisiae AGP1-GFP multiplex flow cytometry, 3 h; GFP as percent of DMSO wells; GFP response vs DMSO, % at 10 µM; 0.02% of 320,000 active; AID 2066;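 active means GFP response relative to DMSO above a set limit, near screen average plus 3 SD, cut at about 150% in these data; inconclusive means fewer than 70 cells counted for the yeast strain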;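 further: median GFP channel fluorescence of the gated AGP1 strain per well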
MEP2-GFP yeast = modulators of TOR pathway MEP2-GFP in S. cerevisiae | S. cerevisiae MEP2-GFP strain, flow cytometry GFP, 3 h; 100% = DMSO control level | GFP response vs DMSO, % at 10 µM | 0.51% of 330,000 active;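 active means GFP response versus DMSO above a set limit, roughly screen mean plus 3 SD, cut at about 180% in these data; inconclusive means fewer than 70 cells counted for a yeast strain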;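 further: median GFP fluorescence of the barcode-gated MEP2-GFP cells per well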
LAP4 TOR yeast = alters LAP4-GFP fluorescence in TOR pathway yeast screen | S. cerevisiae LAP4-GFP multiplex, flow cytometry GFP, 3 h; median GFP as percent of DMSO wells | GFP response vs DMSO, % at 10 µM | 0.34% of 320,000 active | AID 2023;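 active means GFP response vs DMSO above a set limit, about the screen mean plus 3 SD, cut at about 150% in these data; inconclusive means under 70 cell events counted for the yeast strain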
Cmpd fluor yeast = flagged as fluorescent in efflux inhibitor counter-screen. shares compounds with Efflux pump inh. S. cerevisiae AD/pABC3, compound fluorescence, flow cytometry. fluorescence ratio to DMSO, % at 10 µM. 4% of 1,700 active. AID 588517;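 active means fluorescence ratio to DMSO above its plate's cutoff, the plate mean ratio plus 5 SD, cut at about 210% in these data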;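 further: unstained yeast with no Nile Red so the signal is compound autofluorescence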
Mdr1 pump inh = blocks the Candida albicans Mdr1 efflux pump in yeast. shares compounds with Efflux pump inh. S. cerevisiae AD/CaMDR1, Nile Red efflux, flow cytometry. inhibition, % at 10 µM. 1% of 1,700 active; in the data active means inhibition above about 26%;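 further: higher means more Nile Red retained so more efflux inhibition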
CaCdr2 efflux inh = Candida Cdr2 efflux pump inhibition | shares compounds with Efflux pump inh | S. cerevisiae AD/CaCDR2, Nile Red retention, flow cytometry | Nile Red retention ratio vs DMSO, % at 10 µM | 4% of 1,700 active; in the data active means Nile Red retention ratio vs DMSO above about 190%;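 further: higher ratio means more blocking of Cdr2 efflux of the dye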
Cdr1 pump inh = Candida Cdr1 efflux pump inhibition; shares compounds with Efflux pump inh; S. cerevisiae AD/CaCDR1, Nile Red efflux, flow cytometry; 1% of 1,700 active; AID 588522; inhibition, % at 10 µM;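 active means inhibition above the screen-wide mean plus twice its standard deviation, cut at about 32% in these data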
A number is an active result; . = inactive; ? = inconclusive; / = no result given.

SMILES | RPL19A-GFP yeast | Efflux pump inh | CIT2-GFP yeast | AGP1 TOR yeast | MEP2-GFP yeast | LAP4 TOR yeast | Cmpd fluor yeast | Mdr1 pump inh | CaCdr2 efflux inh | Cdr1 pump inh
O=C(c1ccc2c(c1)CCN2S(=O)(=O)c1ccccc1)N1CCN(c2ccccc2F)CC1 | . | . | . | . | . | . | / | / | / | /
COC(=O)[C@H](CCSC)NC(=O)NCc1cccs1 | . | 6.7 | . | . | . | . | . | . | . | .
CN(C(=O)c1cccc(NC(=O)c2ccco2)c1)c1ccccc1 | . | . | . | . | . | . | / | / | / | /
Cc1cccc(C)c1OCc1cc(C(=O)N2CCCCCCC2)no1 | . | . | . | . | . | . | / | / | / | /
CNC(=O)COC(=O)c1ccccc1NC(=O)c1ccco1 | . | 1.2 | . | . | . | . | . | . | . | .
CCCCN1C(N)=NC[C@H]1Cc1ccc(O)cc1 | . | . | . | . | . | . | . | . | . | .
CN(CC(=O)Nc1ccc(Cl)c(C(F)(F)F)c1)C(=O)c1cn2ccccc2n1 | . | . | . | . | . | . | / | / | / | /
COC(=O)C1=C(N)OC2=C(C(=O)CCC2)C1c1cccnc1 (configuration not stated) | . | . | . | . | . | . | / | / | / | /
CCn1c(=O)c(C(=O)Nc2ccccc2)c(O)c2ccccc21 | . | . | . | . | . | . | / | / | / | /
COC(=O)c1ccccc1NC(=S)NC(=O)c1ccccc1 | . | . | . | . | . | . | / | / | / | /
CC(C)CN1C(=O)c2ccc(C(=O)Nc3ccc(OCC(=O)O)cc3)cc2C1=O | . | . | . | . | . | . | / | / | / | /
CC(=O)Nc1ccc(-c2cn3cc(C)ccc3n2)cc1 | . | 6.5 | . | . | . | . | . | . | . | .
O=C1/C(=C/c2ccco2)CCc2ccccc21 | . | . | . | . | . | . | / | / | / | /
O=C(C[n+]1cc(-c2ccc(Cl)c(Cl)c2)n2c1CCC2)OCc1ccccc1 | . | 6.4 | . | . | . | . | . | . | . | .
CC(=O)Nc1sc2c(c1C(c1ccc(Cl)cc1)N1CCOCC1)CCCC2 (configuration not stated) | . | 1.5 | . | . | . | . | . | . | . | .
CCCNC(=O)NC(=O)CSc1nncs1 | . | . | . | . | . | . | / | / | / | /
COc1ccc(S(=O)(=O)N2CCOC2CNC(=O)C(=O)NCc2ccc(F)cc2)cc1OC (configuration not stated) | . | . | . | . | . | . | . | . | . | .
O=S(=O)(NCCc1cn2ccccc2n1)c1ccc(F)c(C(F)(F)F)c1 | . | 0.5 | . | . | . | . | . | . | . | .
O=C(Cn1cncn1)NCc1cccc2ccccc12 | . | 0.9 | . | . | . | . | . | . | . | .
Cc1ccc(Cn2nnc3c(=O)[nH]c(C4CCN(S(=O)(=O)c5ccc(C)cc5)CC4)nc32)cc1 | . | . | . | . | . | . | . | . | . | .
COc1ccc(NC(=O)c2cn(-c3ccccc3)nc2-c2ccncc2)cc1 | . | . | . | . | . | . | / | / | / | /
CC(=O)c1ccc(NC(=O)c2ccc(NC(=O)c3ccco3)cc2)cc1 | . | 6.2 | . | . | . | . | . | . | . | .
COc1ccc2cc1Oc1ccc(cc1)C[C@H]1c3c(cc(OC)c4c3Oc3c(ccc5c3[C@H](C2)N(C)CC5)O4)CCN1C | . | 4.3 | . | . | . | . | . | . | . | .
CN(C)c1ccc(/C=C/c2nc3ccccc3s2)cc1 | . | 0.6 | ? | . | . | . | . | . | . | .
CCCCN1C(=S)NC[C@@H]1Cc1cccc2ccccc12 | . | . | . | . | . | . | . | . | . | .
Cc1c(NC(=O)c2ccc(Br)s2)c(=O)n(-c2ccccc2)n1C | . | . | . | . | . | . | / | / | / | /
O=C(Nc1ccccc1O)c1cccc(S(=O)(=O)Nc2ccccc2O)c1 | . | . | . | . | . | . | / | / | / | /

Screening data deposited in PubChem BioAssay by NMMLSC.
